# Results: PubChem BioAssay (Tox21)
# Results filed as inconclusive are left out. Unmarked numbers belong to inactive results. Calls come from the whole dose curve; as a rule, active = well fitted cell-killing curve with a large enough effect in the repeat runs; inconclusive = weak or mixed curves; inactive = flat fitted curve, though single readings scatter.
# Test: qHTS RealTime-Glo MT Cell Viability Assay in HepG2 cells - 24 hour (AID 1224867); note: nearly all actives have a fitted effect of over 50% in size
# Details: RealTime-Glo luminescence; series mostly up to 76.8 µM; activity change, negative = cytotoxicity: at the top concentration
# From the text: U.S. Tox21 Program National Center for Advancing Translational Sciences [NCATS] NIH Chemical Genomics Center [NCGC] U.S. Environmental Protection Agency [EPA] National Institutes of Environmental Health Sciences [NIEHS] National Toxicology Program [NTP] U.S. Food and Drug Administration [FDA] Tox21 Assay Overview: Measure of cell viability is critical in the cell-base assay. Analysis of cell viability is necessary for the characterization of cell responses to cytotoxic drugs and environmental stress. A RealTime-Glo MT Cell Viability Assay to monitor cell viability in real time of continues cell culture during 40 hours of compound treatment was used to screen Tox21 10K library compounds in HepG2 cells. The RealTime-Glo MT Cell Viability Assay is a nonlytic, homogeneous, bioluminescent method to measure cell viability in real time using a simple, plate-based method. The assay involves adding NanoLuc luciferase and a cell-permeant prosubstrate to cells in culture. Viable cells reduce the proprietary prosubstrate to generate a substrate for NanoLuc luciferase. This substrate diffuses from cells into the surrounding culture medium, where it is rapidly used by the NanoLuc Enzyme to produce a luminescent signal. The signal correlates with the number of viable cells, making the assay well suited for cytotoxicity studies.
# Tox21 Assay Protocol Summary: The mixture of HepG2 cell suspension and reagents were dispensed at 600cells/6 ul/well in 1536-well tissue culture treated black solid bottom plates using a Multidrop dispenser. After the assay plates were incubated at a 37 C/5% CO2 incubator for 5 hours, 23 nL of compounds dissolved in DMSO, positive and negative controls was transferred to the assay plate by a pintool work station. The plates were incubated at 37 C for 40 hours. The luminescence intensity were measured at 0h, 8h, 16h, 24h, 32h and 40h time points using ViewLux plate reader during compound treatment.
# % is set by controls: 0 for no effect and ±100 for the full control effect.
row,SMILES,"activity change, negative = cytotoxicity"
1,CC(C)[N+](C)(C)CC(O)COc1cccc2ccccc12 (stereo not given),-17.3% [at 35.3 µM]
2,CC(C)c1cccc(O)c1,-0.573%
3,O=C1OC(=O)c2cc([N+](=O)[O-])ccc21,0.252%
4,CCCCOCC(C)OCC(C)O (stereo not given),1.25%
5,CC(C)[C@H](N)C(=O)OCCOCn1cnc2c(=O)[nH]c(N)nc21,3.88% [at 35.3 µM]
6,COc1cc(C(=O)N2CCOCC2)cc(OC)c1OC,2.23% [at 35.3 µM]
7,[O-][N+](=Nc1ccccc1)c1ccccc1,0.885%
8,CC(=O)N[C@@H](CCC(N)=O)C(=O)O,1.22% [at 35.3 µM]
9,NCC[C@H](O)C(=O)N[C@@H]1C[C@H](N)[C@@H](O[C@H]2O[C@H](CN)[C@@H](O)[C@H](O)[C@H]2O)[C@H](O)[C@H]1O[C@H]1O[C@H](CO)[C@@H](O)[C@H](N)[C@H]1O,1.55% [at 0.29 µM]
10,O=C(CCOCCOCCOCCOCCC(=O)Nc1c(I)cc(I)c(C(=O)O)c1I)Nc1c(I)cc(I)c(C(=O)O)c1I,-3.32% [at 35.3 µM]
11,C#CC(O)CCCCC (stereo not given),4.49%
12,CC/C=C\CCCCO,0.275%
13,CCCCNc1ccccc1,-0.541%
14,CCn1cc(C(=O)O)c(=O)c2cc(F)c(N3CCN(C)CC3)cc21,0.0471% [at 15.8 µM]
15,NC(=O)c1ncn([C@@H]2O[C@H](CO)[C@@H](O)[C@H]2O)c1N,0.837% [at 35.3 µM]
16,c1ccc2cnncc2c1,1.06%
17,COCCOC(=O)CC#N,1.8%
18,CC1=CCC2C(C1)C2(C)C (stereo not given),-0.297%
19,COC(=O)CCCC(=O)O,0.137%
20,CN(C)CCOC(c1ccc(Cl)cc1)c1ccccn1 (stereo not given),4.18% [at 35.3 µM]

row,SMILES,"activity change, negative = cytotoxicity"
1,NC(=O)c1c(Cl)cccc1Cl,-1.83%
2,C=C(C)C(=O)NCCC[N+](C)(C)C,1.74%
3,O=C(O)CCNC(=O)c1ccc(N=Nc2ccc(O)c(C(=O)O)c2)cc1,-0.6% [at 35.3 µM]
4,C=CCOc1nc(OCC=C)nc(OCC=C)n1,0.377%
5,C=CC(=O)OCCCCCC,1.08%
6,CCCCN(CCO)CCO,2.29%
7,CC12CCC(CC1=O)C2(C)C (stereo not given),0.35%
8,N#CCN(CC#N)CCN(CC#N)CC#N,-0.404%
9,CC(C)N1C(=O)c2ccccc2C1=O,0.104%
10,C=CCn1c(=O)n([C@@H]2O[C@H](CO)[C@@H](O)[C@H]2O)c2nc(N)[nH]c(=O)c21,2.2% [at 35.3 µM]
11,CSc1ccc(C=O)cc1,0.436%
12,CC(C)CCCC(C)CCCC(C)CCCCC(C)CCCC(C)CCCC(C)C (stereo not given),1.31% [at 35.3 µM]
13,CCCCCCCCCCCl,0.385%
14,CCCC=O,0.401%
15,CNc1ncnc2nc[nH]c12,1.85%
16,CC1=CC(=O)CCC1,0.896%
17,CCC(C)OC(=O)N1CCCCC1CCO (stereo not given),0.697%
18,Cc1ccccc1Br,1.06%
19,CCCCC1CCCCC(=O)O1 (stereo not given),-0.33%
20,CCc1cc(S(=O)(=O)O)c2cc(C(C)C)cccc1-2,2.4% [at 35.3 µM]
